Drawing on the supplement of paper PMC10849652, this text covers log2 fold change for 23 targets.

The full data set covers some 7,900 targets. This sample favours those with a hit. About 0.6% of all pairs of compound and target were hits.

UniProt Q9Y692, sequence (Q9Y692 whole entry, looked up): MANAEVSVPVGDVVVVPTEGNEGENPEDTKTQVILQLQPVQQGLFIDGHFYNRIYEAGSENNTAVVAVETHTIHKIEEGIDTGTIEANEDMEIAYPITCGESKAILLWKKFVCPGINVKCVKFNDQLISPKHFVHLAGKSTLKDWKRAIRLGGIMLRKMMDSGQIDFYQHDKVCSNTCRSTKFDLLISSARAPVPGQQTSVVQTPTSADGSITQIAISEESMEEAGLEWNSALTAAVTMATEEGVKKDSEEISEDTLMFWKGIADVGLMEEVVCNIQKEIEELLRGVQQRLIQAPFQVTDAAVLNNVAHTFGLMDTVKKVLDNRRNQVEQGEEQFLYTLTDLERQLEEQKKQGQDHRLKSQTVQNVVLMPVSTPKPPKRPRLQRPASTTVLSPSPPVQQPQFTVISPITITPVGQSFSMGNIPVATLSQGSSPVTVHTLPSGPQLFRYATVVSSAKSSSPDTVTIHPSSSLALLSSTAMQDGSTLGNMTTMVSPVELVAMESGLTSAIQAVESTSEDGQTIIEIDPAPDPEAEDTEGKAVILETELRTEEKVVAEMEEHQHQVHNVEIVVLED
UniProt P31943, sequence (P31943 whole entry, looked up): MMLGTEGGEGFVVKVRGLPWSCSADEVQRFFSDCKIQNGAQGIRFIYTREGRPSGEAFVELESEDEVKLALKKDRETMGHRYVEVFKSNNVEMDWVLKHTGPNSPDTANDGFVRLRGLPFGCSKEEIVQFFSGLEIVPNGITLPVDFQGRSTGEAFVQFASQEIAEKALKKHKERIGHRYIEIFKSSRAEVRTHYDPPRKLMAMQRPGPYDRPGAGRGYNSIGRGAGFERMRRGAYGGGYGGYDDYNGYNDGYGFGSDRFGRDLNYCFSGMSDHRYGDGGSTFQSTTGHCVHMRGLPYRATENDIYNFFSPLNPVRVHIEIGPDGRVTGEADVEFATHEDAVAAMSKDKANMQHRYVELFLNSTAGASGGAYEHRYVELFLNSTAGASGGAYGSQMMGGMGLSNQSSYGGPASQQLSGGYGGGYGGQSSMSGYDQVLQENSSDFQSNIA
UniProt Q01628, sequence (Q01628 whole entry, looked up): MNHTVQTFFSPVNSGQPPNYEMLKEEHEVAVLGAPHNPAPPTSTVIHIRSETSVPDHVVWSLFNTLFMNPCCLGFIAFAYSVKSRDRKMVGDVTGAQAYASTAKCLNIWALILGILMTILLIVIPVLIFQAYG
UniProt Q13907, sequence (Q13907 whole entry, looked up): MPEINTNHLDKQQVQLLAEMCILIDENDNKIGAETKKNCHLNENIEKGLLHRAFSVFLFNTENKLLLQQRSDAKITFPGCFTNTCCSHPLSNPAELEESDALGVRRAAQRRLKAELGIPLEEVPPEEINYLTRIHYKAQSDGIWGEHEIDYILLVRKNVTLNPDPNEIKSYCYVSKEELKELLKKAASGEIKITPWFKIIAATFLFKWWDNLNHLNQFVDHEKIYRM
UniProt P06280, sequence (P06280 whole entry, looked up): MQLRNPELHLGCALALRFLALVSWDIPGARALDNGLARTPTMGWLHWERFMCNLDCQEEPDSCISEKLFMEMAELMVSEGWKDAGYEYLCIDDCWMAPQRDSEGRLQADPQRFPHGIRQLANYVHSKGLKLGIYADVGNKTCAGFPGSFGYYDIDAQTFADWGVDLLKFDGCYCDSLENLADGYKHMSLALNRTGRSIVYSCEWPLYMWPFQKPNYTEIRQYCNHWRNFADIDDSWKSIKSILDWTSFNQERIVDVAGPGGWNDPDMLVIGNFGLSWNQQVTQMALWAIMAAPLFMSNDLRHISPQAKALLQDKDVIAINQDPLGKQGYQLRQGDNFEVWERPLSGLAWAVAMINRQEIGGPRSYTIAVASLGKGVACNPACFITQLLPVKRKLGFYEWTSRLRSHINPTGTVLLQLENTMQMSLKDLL
UniProt Q9BUJ2, sequence (Q9BUJ2 whole entry, looked up): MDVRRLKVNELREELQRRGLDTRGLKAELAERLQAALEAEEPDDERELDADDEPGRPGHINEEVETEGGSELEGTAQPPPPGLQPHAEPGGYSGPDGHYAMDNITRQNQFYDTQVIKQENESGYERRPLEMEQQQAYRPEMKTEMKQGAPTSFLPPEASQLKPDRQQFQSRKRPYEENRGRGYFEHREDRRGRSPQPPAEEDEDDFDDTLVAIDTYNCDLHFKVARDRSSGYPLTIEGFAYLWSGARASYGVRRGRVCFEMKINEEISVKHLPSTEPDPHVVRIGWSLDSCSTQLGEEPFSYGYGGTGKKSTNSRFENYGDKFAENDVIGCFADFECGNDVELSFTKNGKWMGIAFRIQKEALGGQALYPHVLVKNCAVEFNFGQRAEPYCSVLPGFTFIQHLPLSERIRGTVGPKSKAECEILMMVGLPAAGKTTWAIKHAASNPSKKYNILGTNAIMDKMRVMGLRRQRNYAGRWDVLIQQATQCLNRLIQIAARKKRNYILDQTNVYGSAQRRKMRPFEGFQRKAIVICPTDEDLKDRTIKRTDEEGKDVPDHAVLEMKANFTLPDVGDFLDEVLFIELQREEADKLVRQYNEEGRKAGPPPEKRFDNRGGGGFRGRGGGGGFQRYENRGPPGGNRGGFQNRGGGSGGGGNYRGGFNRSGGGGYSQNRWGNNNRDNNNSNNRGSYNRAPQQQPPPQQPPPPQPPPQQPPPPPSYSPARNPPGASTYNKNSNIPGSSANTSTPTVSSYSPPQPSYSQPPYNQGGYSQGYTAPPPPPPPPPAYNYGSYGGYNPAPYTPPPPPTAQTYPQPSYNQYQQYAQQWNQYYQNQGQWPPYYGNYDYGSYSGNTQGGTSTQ
UniProt P22570, sequence (P22570 whole entry, looked up): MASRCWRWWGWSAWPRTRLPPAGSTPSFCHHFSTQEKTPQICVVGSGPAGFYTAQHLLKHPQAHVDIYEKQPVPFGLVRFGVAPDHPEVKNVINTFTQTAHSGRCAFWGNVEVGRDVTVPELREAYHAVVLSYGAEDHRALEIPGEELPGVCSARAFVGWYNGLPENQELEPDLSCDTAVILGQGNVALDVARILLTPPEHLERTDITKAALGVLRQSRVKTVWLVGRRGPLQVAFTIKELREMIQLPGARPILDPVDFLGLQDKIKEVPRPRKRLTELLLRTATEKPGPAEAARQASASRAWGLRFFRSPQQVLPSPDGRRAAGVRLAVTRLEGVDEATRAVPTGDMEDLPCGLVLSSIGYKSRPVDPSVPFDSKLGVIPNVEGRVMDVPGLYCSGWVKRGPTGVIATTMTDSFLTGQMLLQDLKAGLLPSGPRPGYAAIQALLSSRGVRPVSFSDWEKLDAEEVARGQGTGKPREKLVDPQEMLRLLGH
UniProt P52655, sequence (P52655 whole entry, looked up): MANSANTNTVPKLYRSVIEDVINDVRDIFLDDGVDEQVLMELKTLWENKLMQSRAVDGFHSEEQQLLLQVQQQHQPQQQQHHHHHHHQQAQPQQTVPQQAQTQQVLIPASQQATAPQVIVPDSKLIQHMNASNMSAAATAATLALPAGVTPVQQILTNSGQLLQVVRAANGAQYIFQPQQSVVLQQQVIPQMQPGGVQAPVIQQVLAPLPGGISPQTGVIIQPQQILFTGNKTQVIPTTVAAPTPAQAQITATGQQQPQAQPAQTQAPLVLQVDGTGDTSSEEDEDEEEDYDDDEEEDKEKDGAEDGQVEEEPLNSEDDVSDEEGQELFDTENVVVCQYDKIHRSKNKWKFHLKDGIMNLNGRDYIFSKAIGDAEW
UniProt Q96JB3, sequence (Q96JB3 whole entry, looked up): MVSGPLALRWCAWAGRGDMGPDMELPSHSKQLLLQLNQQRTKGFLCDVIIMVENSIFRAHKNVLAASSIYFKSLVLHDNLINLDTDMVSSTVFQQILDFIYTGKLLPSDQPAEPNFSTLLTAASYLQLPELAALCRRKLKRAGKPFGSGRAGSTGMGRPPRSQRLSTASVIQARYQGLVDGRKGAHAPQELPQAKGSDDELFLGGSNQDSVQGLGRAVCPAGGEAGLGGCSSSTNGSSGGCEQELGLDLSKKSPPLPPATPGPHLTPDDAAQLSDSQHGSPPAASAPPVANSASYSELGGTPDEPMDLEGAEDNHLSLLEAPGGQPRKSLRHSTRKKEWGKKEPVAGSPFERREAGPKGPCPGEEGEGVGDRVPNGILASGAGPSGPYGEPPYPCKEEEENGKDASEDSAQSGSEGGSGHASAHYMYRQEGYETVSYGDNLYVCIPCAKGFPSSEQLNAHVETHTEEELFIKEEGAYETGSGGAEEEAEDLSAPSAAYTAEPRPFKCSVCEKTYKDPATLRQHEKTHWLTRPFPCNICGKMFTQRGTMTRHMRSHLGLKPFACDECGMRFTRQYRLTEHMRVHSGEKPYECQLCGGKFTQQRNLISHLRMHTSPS
UniProt P06865, sequence (P06865 whole entry, looked up): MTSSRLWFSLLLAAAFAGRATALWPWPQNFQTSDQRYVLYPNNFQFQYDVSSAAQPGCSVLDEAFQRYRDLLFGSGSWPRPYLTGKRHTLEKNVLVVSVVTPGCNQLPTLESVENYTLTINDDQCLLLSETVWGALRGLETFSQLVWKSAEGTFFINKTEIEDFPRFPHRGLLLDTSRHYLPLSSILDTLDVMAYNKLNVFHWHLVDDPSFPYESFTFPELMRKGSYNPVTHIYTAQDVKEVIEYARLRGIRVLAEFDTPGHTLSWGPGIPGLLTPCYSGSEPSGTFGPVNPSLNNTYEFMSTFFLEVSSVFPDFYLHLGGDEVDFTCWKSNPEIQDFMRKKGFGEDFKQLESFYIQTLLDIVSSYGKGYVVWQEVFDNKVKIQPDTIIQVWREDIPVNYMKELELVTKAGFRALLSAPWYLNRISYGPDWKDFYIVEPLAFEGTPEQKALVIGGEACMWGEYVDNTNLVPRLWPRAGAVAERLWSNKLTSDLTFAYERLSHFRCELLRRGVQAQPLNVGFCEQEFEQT
UniProt Q00688, sequence (Q00688 whole entry, looked up): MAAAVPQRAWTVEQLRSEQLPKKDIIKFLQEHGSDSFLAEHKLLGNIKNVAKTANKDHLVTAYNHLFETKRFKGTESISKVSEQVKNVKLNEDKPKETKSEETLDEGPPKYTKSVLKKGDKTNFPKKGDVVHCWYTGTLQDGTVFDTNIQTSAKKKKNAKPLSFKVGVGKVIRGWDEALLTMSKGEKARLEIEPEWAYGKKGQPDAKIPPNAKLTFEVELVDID

Compound in the test: C1=CC=C(C=C1)[C@H](COC2=CC3=C(C=C2)NC(=O)N3)NC(=O)C4=CC=CN(C4=O)CC5=CC(=C(C=C5)F)F
The test is described as follows: log2 fold change, soluble protein after heating vs DMSO (PISA); higher = thermal stabilisation; K562 cells, 10 uM, 30 min; active = over 0.2 and 3.5 SD of the protein, either way, in both replicates (recomputed). Put shortly:
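Aliquots of K562 cells (2×10^6 cells/mL) treated with 10 μM compound for 30 min were heated for 3 min over 48°C-58°C. After pooling and extraction in PBS with 0.5% NP-40 at 4°C, soluble protein from a 21,000xg, 90 min spin was quantified by TMTpro 16plex LC-MS/MS with channel sums equalised. Thermal stability is expressed against control samples, from duplicates, as a log2 fold change.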
For the target HNRNPUL2 (UniProt Q1KMD3), the log2 fold change was 0.054 (inactive).
Take FOXK1 (UniProt P85037): the log2 fold change is 0.104 (inactive).
Next, GTF2A1 (UniProt P52655): 0.04 (inactive); HSD17B12 (UniProt Q53GQ0): 0.013 (inactive).
Turning to IDI1 isoform 2 (UniProt Q13907), the log2 fold change is -0.024 (inactive).
Next, HEXA (UniProt P06865): 0.042 (inactive); GCC2 (UniProt Q8IWJ2): -0.027 (inactive); FDXR isoform 7 (UniProt P22570): -0.069 (inactive).
Next, IFT80 isoform 3 (UniProt Q9P2H3): -0.011 (inactive); HIST2H2BF isoform 2 (UniProt Q5QNW6): 0.148 (inactive); IFITM3 (UniProt Q01628): 0.038 (inactive).
As for GLUL (UniProt P15104), the log2 fold change was -0.015 (inactive).
The figure for HIP1 (UniProt O00291) is 0.137 (inactive).
Next, GLS (UniProt O94925): -0.022 (inactive); HIC2 (UniProt Q96JB3): 0.163 (inactive); GNPAT (UniProt O15228): -0.034 (inactive).
As for GTF2H3 (UniProt Q13889), the log2 fold change was 0.062 (inactive).
The figure for FKBP3 (UniProt Q00688) is 0.014 (inactive); for GLA (UniProt P06280) it is 0.019 (inactive).
The figure for HNRNPH1 (UniProt P31943) is -0.032 (inactive); for HNRNPUL1 (UniProt Q9BUJ2) it is -0.021 (inactive).
Next, GMEB1 (UniProt Q9Y692): 0.02 (inactive); GALK1 isoform 2 (UniProt P51570): -0.02 (inactive).
